Bioassay records (PubChem)
A selection: hits, their analogues and other compounds. The true share with any hit is near 3.5%.
GPR151 ag: activators of human GPR151, primary screen, cell-based, PathHunter beta-arrestin, luminescence; PathHunter beta-arrestin GPR151 cells; activation, % at 11.2 µM; AID 1508602, 2020; G-protein coupled receptor 151 (Homo sapiens), Q8TDV0; 1% of 650,000 active; in the data active = activation above about 4.9%
MITF inh: MITF inhibitors, primary screen, biochemical, AlphaScreen, human; AlphaScreen MITF homodimerization, bead proximity signal; 0.91% of 650,000 active; inhibition, % at 2.6 µM; Microphthalmia-associated transcription factor (Homo sapiens), O75030; AID 1259374, 2018; in the data active = inhibition above about 50%
TEAD-YAP block: TEAD-YAP interaction inhibition, primary screen, TEAD-YAP interaction inhibitor project, luminescence, HEK-TIYL cells | TEAD-Gal4/YAP UAS-luciferase luminescence | inhibition, % at 9.12 µM | 1.4% of 640,000 active | AID 1259422, 2018; in the data active = inhibition above about 32%
FBW7 act: FBW7 E3 ligase activators, primary screen, biochemical, AlphaScreen, human; 0.13% of 650,000 active; AlphaScreen FBW7–phospho-cyclin E peptide binding, activator screen; F-box/WD repeat-containing protein 7 (Homo sapiens), Q969H0; normalized activity (activation), % at 26.1 µM; in the data active = normalized activity above about 1.9%;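 also: purified mutant Fbw7 with reduced substrate affinity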
MITF inh conf: MITF inhibitors, retest of hits, confirmation, biochemical, AlphaScreen, triplicate; 16% of 4,700 active; AlphaScreen MITF homodimerization, biotin/His-MITF beads; shares compounds with MITF inh; AID 1259372, 2018; inhibition, % at 2.6 µM;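 active = inhibition above a cutoff derived from the DMSO control wells, cut at about 28% in these data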;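 also: inhibitors lower the bead chemiluminescence by keeping MITF from dimerizing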
AlphaScreen DR: AlphaScreen optical interference compounds, dose response, counter-screen, biochemical, HTS | shares compounds with MITF inh | AlphaScreen optical interference counterscreen, cell-free | IC50, µM | 6% of 480 active | AID 1259373, 2018; call rule not given here
AS interf ctr: AlphaScreen optical interference compounds, counter-screen for MITF inhibitor project, biochemical, triplicate. shares compounds with MITF inh. LysRS AlphaScreen counterscreen, signal interference. inhibition, % at 2.6 µM. 7.6% of 4,700 active. AID 1259376, 2018;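 active = inhibition above a cutoff derived from the DMSO control wells, cut at about 30% in these data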
Numbers stand for hits; . = inactive; / = no result shown.

SMILES	GPR151 ag	MITF inh	TEAD-YAP block	FBW7 act	MITF inh conf	AS interf ctr	others
Oc1ccc(N2CCN(CC(O)COCc3ccccc3Cl)CC2)cc1 (stereo not given)	.	56	.	.	.	.
CCc1cccc(OCCn2ccnc2)c1	.	54	.	.	.	.
CC(C)C(C)(C#N)NC(=O)CSc1nnc(-c2ccccc2Br)o1 (stereo not given)	.	.	.	.	/	/
CCN1CCN(CCCOc2ccc3ccccc3c2Br)CC1	.	61	.	.	.	.
O=C1N(CC2CC2)CCN1c1ccc(C(F)(F)F)cn1	.	54.9	.	.	.	.
Cn1nc(CC(=O)Nc2ccccc2Br)c2ccccc2c1=O	.	.	.	.	/	/
CC(C)(C)n1ncc2c(=O)n(Cc3cccc(Cl)c3)cnc21	.	62.3	.	.	.	.
O=S(=O)(c1ccc(Cl)cc1)N1CCN(Cc2ccccc2)CC1	.	.	.	.	/	/
CCc1cc(OCCCN2CCN(CC)CC2)ccc1Cl	.	67	.	.	.	.
COc1ccc(Cn2c(=S)[nH]c3cc(C(=O)Nc4ccc(Oc5ccccc5)cc4)ccc3c2=O)cc1	.	.	.	.	/	/
O=C1c2oc3ccc(F)cc3c(=O)c2C(c2cccc(F)c2)N1CCN1CCOCC1 (stereo not given)	.	.	.	.	/	/
O=[N+]([O-])c1ccc(N2CCOCC2)cc1OCCc1ccccc1	.	.	.	.	/	/
COc1cc(CN2CCN(C3CCCCC3C)CC2)cc(OC)c1OC (stereo not given)	.	74	.	.	.	.
O=C(CC1S/C(=N/N=C2\CSC(=O)N2)NC1=O)Nc1ccc(F)cc1 (stereo not given)	.	61	.	.	49	99
COc1ccc(-c2cc(C(F)(F)F)n3nc(C(=O)N4CCC(C)CC4)cc3n2)cc1	.	.	.	.	/	/
CC(=O)c1ccc(NC(=O)CSc2nc(C)nc3sc(C)c(C)c23)cc1	.	.	.	.	/	/
CC1Cc2ccccc2N1C(=S)NCC1CCCO1 (stereo not given)	.	.	.	.	/	/
COc1ccc(C(=O)n2nc(N)c3cc4ccc(C)cc4nc32)cc1	.	.	.	.	/	/
Cc1ccc2c(c1)Nc1nc3nonc3nc1N2	.	.	.	.	/	/
COc1ccccc1/C=C/C=C1\N=C(c2ccc(C)c([N+](=O)[O-])c2)OC1=O	.	.	.	.	/	/
CCN(CC)C(=S)SCc1c(C)c(C)c(Br)c(C)c1C	.	52	.	.	.	.
COc1ccccc1NC(=O)N1CCCC1C(=O)NCc1ccccc1Cl (stereo not given)	.	73	.	.	.	.
CN(C(=O)CCN1C(=O)c2ccccc2C1=O)C1CCCCC1	.	.	.	.	/	/
CCC(C)c1ccccc1OCCCCN1CCNCC1 (stereo not given)	.	70	.	.	.	.
COc1ccccc1/C=N/NC(=O)C(=O)Nc1ccccc1OC	.	.	.	.	/	/
SMILES	GPR151 ag	MITF inh	TEAD-YAP block	FBW7 act	MITF inh conf	AS interf ctr	others
c1ccc(OCCNc2nc(Nc3cccnc3)nc3c2ncn3-c2ccccc2)cc1	.	.	.	.	/	/
O=C(/C=C/c1cccc([N+](=O)[O-])c1)NC(=S)Nc1ccccc1C(=O)O	.	86	.	.	.	.
O=C(Sc1cccc2cccnc12)N1CCOCC1	.	.	.	.	/	/
CCCCc1ccc(-c2nc(C=Nc3ccc(C)c(Cl)c3)c(O)o2)cc1	.	.	.	.	/	/
NC(=O)C1CCN(C(=O)C2(NC(=O)NC3CCCCC3)CCCCC2)CC1	.	.	.	.	/	/
CN1CCN(CC(=O)Nc2nc3ccccc3s2)CC1	.	51	.	.	.	.
CC(C)C[C@H]1C(=O)N2CCN(C(=O)NC3CCCCC3)C[C@@H]2C(=O)N1C	.	70.2	.	.	71.4	.	AlphaScreen DR=.
O=C(Nc1ccccc1CO)c1ccc(Br)cc1	.	.	.	.	/	/
CCC[C@@H]1NC(=O)[C@H]2CN(C(=O)Oc3ccccc3)CCN2C1=O	.	.	.	.	/	/
CC(C)COc1ccc2c(c1)Sc1ccccc1N2CCN(C)C	.	54	.	.	.	.
COc1ccc(CN2CCN(Cc3ccc(OC)cc3OC)CC2)cc1	.	64.9	.	.	.	.
CSc1ccc2nc(N3CCN(C(=O)CN(C)S(C)(=O)=O)CC3)sc2c1	.	.	.	.	/	/
CCOC(=O)c1ccc(NC(=O)CN2CCN(CC(=O)c3ccco3)CC2)cc1	.	79	.	.	.	.
CCc1ccc(OCC(=O)Nc2ccccc2NC(C)=O)c(Br)c1	.	.	.	.	/	/
CC1CC(C)CN(C(=O)CSC2=Nc3ccccc3C3=NC(C(C)C)C(=O)N23)C1 (stereo not given)	.	.	.	.	/	/
COc1cc(CN2CCN(CC3CC4C=CC3C4)CC2)cc(OC)c1O (stereo not given)	.	66.4	.	.	.	.
CSc1nnc(SC)n1N	.	.	.	.	/	/
NCCNCCOCCOc1cccc(Cl)c1Cl	.	51.0	.	.	.	.
Cc1ccc(CSc2nc3ccsc3c(=O)n2Cc2ccc(C)cc2)cc1	.	.	.	.	/	/
CN(CCc1ccccn1)Cc1ccc(F)cc1	.	78	.	.	33	.	AlphaScreen DR=.
CC(=O)C(Cc1ccccc1)NC(=O)CN1C(=O)c2ccccc2C1=O (stereo not given)	.	.	.	.	/	/
COc1ccccc1C(=O)N[C@H]1C[C@H]2C(=O)N[C@@H](C)C(=O)N2C1	.	.	.	.	/	/
COC(=O)c1c(N)sc2c1CCN(Cc1ccccc1)C2	.	.	.	.	/	/
COC(=O)c1c(OCc2cccnc2)cc(=O)n2c1CCN(C(=O)C1CCCCC1)CC2	.	68.7	.	.	.	.
COc1ccc(C(=O)N(Cc2nc(-c3ccc(C)cc3)no2)C(C)C)cc1[N+](=O)[O-]	.	55	.	.	.	.
SMILES	GPR151 ag	MITF inh	TEAD-YAP block	FBW7 act	MITF inh conf	AS interf ctr	others
CCC(C)c1ccccc1OCCCNCCO (stereo not given)	.	59	.	.	.	.
COCCCNCCOCCOc1c(C)cc(C)cc1Cl	.	52	.	.	.	.
COC(=O)c1ccc(NC(=O)CN(c2ccc(F)cc2)S(C)(=O)=O)cc1	.	.	.	.	/	/
O=C(Nc1cc(C(F)(F)F)ccc1Cl)c1cccn(OCc2ccccc2F)c1=O	.	.	.	.	/	/
CCc1cccc(OCCCNC(C)CC)c1 (stereo not given)	.	82	.	.	.	.
CC(=O)Nc1ccc(-c2ccncc2-c2ccc(S(N)(=O)=O)cc2)cc1	.	55	.	.	47	38
O=C(c1cccc(F)c1)N1CCN(Cc2ccccc2Cl)CC1	.	57.3	.	.	.	.
CC1=C(C(=O)Nc2cccc(Cl)c2C)C(c2ccc(N(C)C)cc2)NC(=O)N1 (stereo not given)	.	.	.	.	/	/
COc1cccc(CN2CCN(Cc3cccc(C)c3)CC2)c1OC	.	76	.	.	.	.
